Hits are enriched below; roughly 4.2% of the tested compounds scored in any of these assays.
CCHF vOTU inh = blocks the CCHF virus ovarian tumor domain protease. CCHFV vOTU protease, Pep-AMC fluorescence. inhibition, % at 11.5 µM. 370,000 tested, 0.55% active. AID 651958; further: 0% = vehicle wells with enzyme and 100% = no enzyme wells
Mtb betalactam = beta-lactam sensitization of Mtb H37Rv; M. tuberculosis H37Rv growth with meropenem, percent inhibition; inhibition, % at 25 µM; 330,000 tested, 0.27% active; AID 434955; call rule not given here;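 further: growth measured after seven days incubation then overnight dye step; 0% = bacteria only wells and 100% = bacteria with antibiotic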
RecA intein inh = blocks M. tuberculosis RecA intein splicing; cell-free RecA intein splicing, fluorescence; inhibition, % (no concentration beside the values); 290,000 tested, 0.75% active; AID 2221; in the data active means inhibition above about 30%;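 further: 0% = vehicle wells and 100% = reference inhibitor control wells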
GDH-TPI counter = GDH-TPI coupled enzyme inhibition counter-screen | GDH-TPI coupled enzyme counterscreen, NADH absorbance | inhibition, % at 4.8 µM | 360,000 tested, 1.2% active;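 further: 0% = DMSO wells and 100% = wells lacking the enzyme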
FBA Mtb inh = Mtb fructose-bisphosphate aldolase inhibition | AID 588726 | purified M. tuberculosis FBA, fluorescence read-out | P9WQA3 | 360,000 tested, 2.3% active | inhibition, % at 1 µM; in the data active means inhibition above about 27%;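 further: 0% = vehicle and 100% = reference inhibitor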
Target sequence (P9WQA3 whole entry, looked up): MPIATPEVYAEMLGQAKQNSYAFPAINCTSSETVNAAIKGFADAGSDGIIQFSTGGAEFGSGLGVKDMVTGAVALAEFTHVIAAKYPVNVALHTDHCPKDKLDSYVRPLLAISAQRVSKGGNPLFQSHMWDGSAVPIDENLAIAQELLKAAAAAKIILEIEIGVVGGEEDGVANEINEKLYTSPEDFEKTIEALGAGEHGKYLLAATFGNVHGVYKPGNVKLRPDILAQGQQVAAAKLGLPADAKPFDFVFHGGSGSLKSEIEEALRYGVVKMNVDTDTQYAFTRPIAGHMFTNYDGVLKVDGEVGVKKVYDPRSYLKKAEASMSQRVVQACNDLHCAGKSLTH
* marks the source's active call; other numbers are inactive results; ? = inconclusive; · = no result shown; + = active, no number. Unless noted, no stated cut-off is given here; in the data, active means inhibition above about 30%; inactive means the rest.

SMILES	CCHF vOTU inh	Mtb betalactam	RecA intein inh	GDH-TPI counter	FBA Mtb inh
COc1ccc(-c2ccc(C#N)c(SCC(=O)NCc3ccco3)n2)cc1OC	-168.9	-3.8	-2.0	46.2*	+
COC(=O)c1ccc(-c2ccc(/C=N/NC(=O)Cc3nnc(N)s3)o2)cc1	-21.5	11.0	0.4	36.6*	27.6*
O=C1c2ccccc2-c2onc3ccc(NCc4ccco4)c1c23	·	22.3	17.4	19.1	-4.5
Cc1ccccc1CS(=O)(=O)c1nnc([C@H](CC(C)C)NC(=O)OC(C)(C)C)o1	15.4	?	52.3*	10.7	1.1
COc1cccc(NC(=O)COC(=O)CCn2c(C)csc2=O)c1	-3.6	-5.7	-4.2	6.6	-0.7
CSc1nc2nc(-c3ccccc3)cc(C(F)(F)F)n2n1	-6.3	-6.5	·	11.6	36.8*
O=c1cc(CN2CCCC2)c2c(ccc3ccccc32)o1	-12.9	·	·	·	12.8
Cc1ccc(C(=O)N/N=C/C=C/c2ccccc2)cc1	18.3	95.5	0.3	31.0*	0.6
O=C(CCl)Nc1ccc(N2CCCCCC2)cc1	3.0	97.1	48.4*	0.3	5.3
Cc1c(C)c2ccc(OCc3ccc(C(=O)O)o3)c(C)c2oc1=O	-35.4	1.1	·	26.0	130.8*
COc1ccc2cc(S(=O)(=O)c3ccccc3)c(=O)oc2c1	-212.2	-6.7	0.4	35.8*	+
CCN(CC)S(=O)(=O)c1ccc(N2CCOCC2)c(NC(=O)c2cc(-c3ccccn3)nc3ccccc23)c1	7.6	·	6.2	10.4	-0.8
CC(C)NC(=O)Cn1c(-c2cncs2)nc2ccccc21	2.3	·	·	·	·
COc1cc(OC)c2c(=O)c(OC)c(-c3ccc(OC)c(OC)c3)oc2c1	·	-7.6	-10.7	22.2	102.7*
Cc1ccc(/C=N/NC(=O)c2ccc3ccccc3c2)s1	-0.8	62.0	2.0	32.1*	-0.7
O=C(CN(CCc1ccccc1)S(=O)(=O)c1ccccc1)N1CCOCC1	-2.9	·	·	·	·
COc1ccc(-c2nc3ccccc3nc2-c2ccccc2)cc1	5.7	0.4	·	-1.2	2.9
Cc1ccccc1N(C)C(=O)C1CCCN1S(=O)(=O)c1cccc2cccnc12 (configuration not stated)	1.3	·	·	·	·
C[C@H](O)[C@@H]1C(=O)N2CCc3c([nH]c4c(-c5ccccc5)cccc34)[C@@H]2C[C@@H]1N(C)C(=O)OCc1ccccc1	25.7	·	·	·	·
NC(=O)Cn1c(O)c(N=NC(=O)CNC(=O)/C=C/c2ccccc2)c2ccccc21	11.1	-0.2	1.5	36.5*	1.9
Nn1c(SCC(=O)NC2CCCCC2)nnc1-c1cc(-c2ccccc2)n[nH]1	4.7	·	·	·	·
CCCN(CC(=O)Nc1ccccc1C)C(=O)/C=C/c1ccc(OCC)c(OC)c1	-2.6	-1.7	·	34.0*	12.8
O=C(NCCN1C(=O)S/C(=C\c2ccc(Cl)cc2)C1=O)C1=COCCO1	-0.9	-0.9	·	-0.9	-0.4
Cn1c(=O)c2c(ncn2CC(=O)N/N=C/C=C/c2ccco2)n(C)c1=O	3.5	-6.9	0.7	32.1*	-2.5
Cc1ccccc1CN1CCCCC(NC(=O)c2ccc(F)cc2F)C1=O (configuration not stated)	-0.9	·	·	·	·
SMILES	CCHF vOTU inh	Mtb betalactam	RecA intein inh	GDH-TPI counter	FBA Mtb inh
CC(C)(C)c1[nH]nc2c1C(c1ccccc1OC(=O)N1CCOCC1)C(C#N)=C(N)O2 (configuration not stated)	-0.7	0.9	·	13.3	2.1
COC[C@@H]1CCCN1c1cccc2c1S(=O)(=O)N(C1CC1)CC[C@@H](C)O2	-0.2	·	·	·	·
O=C(COc1ccc2cc(-c3ccccc3)c(=O)oc2c1)NCC1CCC(C(=O)O)CC1 (configuration not stated)	-282.6	1.5	-2.5	49.0*	+
O=C(Nc1ccc(F)cc1)OCc1cn(Cc2cccc(F)c2)nn1	-2.0	·	·	·	·
CCOC(=O)C(=O)N1CCC(C(=O)NC2CCCc3ccccc32)CC1 (configuration not stated)	2.5	·	·	·	·
CCOC(=O)C1=NOC(C(=O)Nc2nccs2)(C(=O)C2CC2)C1 (configuration not stated)	-0.3	·	·	·	·
COC(=O)[C@]12C[C@H](CC(=O)NCC34CC5CC(CC(C5)C3)C4)C(=O)N(CCC3=CCCCC3)C1=C[C@H](C(C)C)O[C@@H]2C1CC1	13.9	·	·	·	·
COc1ccc(/C=C2\NC(=O)C(C=NCc3ccccc3)=C2O)cc1	2.3	1.6	-1.8	13.5	0.7
Nc1nnc(CC(=O)N/N=C/c2ccc(-c3ccccc3)o2)s1	13.2	4.2	1.0	46.7*	2.2
Cc1c(CC(=O)NCC(=O)NCC(=O)N[C@@H](Cc2ccccc2)C(=O)O)c(=O)oc2c(C)c(O)ccc12	-275.8	·	·	11.8	+

Bioassay records: PubChem BioAssay, several laboratories
